The campaign covered roughly 69,000 compounds. About 950 (1.4%) showed an effect of 50% or more. For the sample, strong results were picked, then their nearest neighbours and some compounds at random.

In this assay the test system is Mycobacterium tuberculosis. Briefly: Cornell M. t heat shock assay. Further: in the data most compounds retested in dose-response had high values. It is filed as functional, organism-based. Also on record: dose or concentration left out as unconfirmed.
As for `CCN1CC2(CC1=O)CN(Cc1ccsc1)CCN(C(=O)C(C)C)C2.O=C(O)C(F)(F)F` (stereo unspecified), the “Percent Effect” value was determined as -8.211%. On to `COCc1ccc(CN2CCC(O)(Cn3ccc4ncccc43)CC2)o1.Cl`, for which the “Percent Effect” value is -9.994%.

With `CN1CCCC(c2n[nH]c3ncccc23)C1` (stereo unspecified), the “Percent Effect” value was found to be -10.45%. Under `O=C(CN1CCN(c2ccc3nncn3n2)CC1)NC1CCCCC1` stands 57.46%; under `Cc1nc(N2CCOCC2)nc2c1CCN(Cc1cccnc1)CC2.O=C(O)C(F)(F)F`, 5.04%; under `Cc1noc(C)c1CN1C[C@@H]2COC[C@@H](C(=O)N3CCCCO3)[C@@H]2C1.O=C(O)C(F)(F)F`, -3.514%.

As for `CCOC(=O)N1CCN(c2nc(CCN)nc3sc(C)c(C)c23)CC1`, the “Percent Effect” value was 82.82%. To `CCCC(=O)NCCc1cc(NC)nc(-c2ccccn2)n1` belongs 12.39%; to `CN(C)CCOCC1CN(Cc2ccncc2)Cc2nnn(C)c21.O=C(O)C(F)(F)F.O=C(O)C(F)(F)F.O=C(O)C(F)(F)F` (stereo unspecified), -16.03%; to `c1ccc(-c2cc(CN3C[C@H]4CC[C@H]3C4)on2)cc1`, 7.341%. Consider `Cc1cc(N2CCCC(c3nccnc3N(C)C)C2)ncn1` (stereo unspecified), for which the “Percent Effect” value is given as -16.62%. To `Cc1oc(-c2nc(C#N)c(NC3CC3)o2)cc1S(=O)(=O)N1CCCC1` belongs -1.847%. As to `Cn1ncc2c1NC(=O)CC2c1ccccc1Cl` (stereo unspecified), the “Percent Effect” value is listed as -2.735%. To `Cl.O=C(Nc1nc2c(s1)CNCC2)C1CC1` belongs 12.02%; to `COCC(=O)NCc1nn(CCN2CCCC2)c(=O)c2ccccc12`, -7.005%. On to `CCN(CC)C(=O)c1ccc(-c2ccsc2)nc1C`, for which the “Percent Effect” value is 85.72%. To `C[C@H]1CN2C[C@H](O)CC2CN1Cc1ccc2nccnc2c1.Cl` (stereo partly specified) belongs 2.113%. As for `O=C(O)C(F)(F)F.O=C(O)C(F)(F)F.O=C(c1cccnc1)N1Cc2nccn2CC(COc2cccnc2)C1` (stereo unspecified), the “Percent Effect” value came to -22.14%. On to `CC1=C(C#N)C(=O)NC(=O)/C1=C\c1c(C)nn(-c2ccc(Cl)cc2)c1O`, for which the “Percent Effect” value is -14.1%. Regarding `O=C(O)c1ccc(SCC(=O)c2ccccc2)nc1`, the “Percent Effect” value is 25.44%.

As to `Cc1cnn(CC2CN(Cc3nc4ccccc4c(=O)[nH]3)CCO2)c1` (stereo unspecified), the “Percent Effect” value was 8.669%. With `CN(C)S(=O)(=O)c1ccc(-c2nc(C#N)c(NC(C)(C)C)o2)o1.Cl`, the “Percent Effect” value was 74.72%. For `O=C(O)C(F)(F)F.O=C(O)C(F)(F)F.O=C(O)C(F)(F)F.c1cncc(CN2CCC3(CC2)CC(c2cccnc2)CO3)c1` (stereo unspecified), the “Percent Effect” value is listed as -27.59%. As for `Cc1cs/c(=N\C(=O)c2c3c(nc4onc(C)c24)CCC3)[nH]1`, the “Percent Effect” value was -0.1888%. `CN(C)S(=O)(=O)c1ccc(-c2nc(C#N)c(NC3CC3)o2)o1`: the “Percent Effect” value is 78.01%. In the case of `O=C(O)C(F)(F)F.O=C1COC2(CCN(C(=O)c3ccco3)CC2)CN1Cc1ccccn1`, the “Percent Effect” value amounted to -21.74%.

Source of the values: ChEMBL document CHEMBL3988442, “University of Dundee, Small-Polar-MMV Screening Library” (2021).
